# Rows were chosen to be rich in hits. Some 7.8% of all compounds tested hit in one or more screens of this group.
# HCMV antiviral: blocks human cytomegalovirus replication; activity change, negative = inhibition, % at 57.5 µM; hit rate 4.5% among 410,000; HFF cells, HCMV-luciferase reporter, 72 h; stronger effect = lower value; in the data active means activity change below about -60%; inconclusive means no clear call, values can overlap the other calls; inactive means above about -39%
#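 Compounds were evaluated in HFFs infected with an HCMV luciferase reporter virus (MOI 1 PFU/cell). Luciferase in lysates collected 72 h post infection served as the replication measure.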
# Lassa entry inh: Lassa virus entry inhibition; Lassa virus pseudotype entry inhibition, cell reporter; Potency, µM (series often up to 37.9 µM), hits mostly inhibitors; hit rate 1.2% among 300,000; calls by dose curve; tested in HEK293 cells; further: nearly all actives have a fitted effect of over 50% in size
# HCV inhibitor: HCV inhibition | hit rate 3.4% among 340,000 | AID 651820 | Huh7.5.1 HCVcc-Cre infection, luciferase reporter, 44 h | Potency, µM (top dose mostly 41.8 µM), most hits filed as inhibitors; active means well fitted inhibition curve with a large enough effect; inconclusive means small, poorly fitted or top-dose-only effect, or another doubt; inactive means no such curve, though single readings can be large or run the other way
#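 Antiviral activity was scored by luciferase reporter output from cells infected with HCVcc-Cre (~0.5 moi) in presence of compound, 44 h infection period, cells seeded 1,000/well 4 h prior.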
# Vaccinia mCherry: vaccinia inhibition (mCherry reporter). Potency, µM (top dose mostly 36.5 µM), actives largely listed as inhibitors. hit rate 0.63% among 310,000. Vaccinia virus mCherry reporter infection, fluorescence; calls by dose curve; tested in A549 cells; further: nearly all actives have a fitted effect of over 35% in size
# MARV entry inh: blocks Marburg virus binding to or entry into cells | Marburg virus pseudotyped entry inhibition, cell reporter | Potency, µM (series often up to 37.8 µM), usual class: inhibitors | hit rate 1.8% among 300,000 | AID 540276; calls by dose curve; tested in HEK293 cells
# VACV Venus inh: vaccinia inhibition (Venus reporter). Vaccinia virus Venus reporter expression, fluorescence. hit rate 0.46% among 330,000. Potency, µM (highest dose often 36.5 µM), usual class: inhibitors; calls by dose curve; tested in A549 cells; further: nearly all actives have a fitted effect of over 30% in size
# Numbers stand for hits; i = inactive; ? = inconclusive; nt = no result shown; + = active, no number; ! = not active in a repeat; [ ] = remark or other dose.
SMILES,HCMV antiviral,Lassa entry inh,HCV inhibitor,Vaccinia mCherry,MARV entry inh,VACV Venus inh
COc1ccc(C2=CC(c3cccc(C)c3)n3nnnc3N2)cc1 (stereo not given),i,i,nt,i,nt,i
Cc1cc(NC(=O)CCc2ccc(-c3ccccc3)o2)no1,-101.8,?,i,i,?,i
CC(C)(C)C1CCc2c(sc(NC(=O)Cn3nnc(-c4ccccc4Cl)n3)c2C#N)C1 (stereo not given),i,i,nt,i,i,i
CCC/C(=N\NC(=O)CCC(=O)NCc1ccccc1)c1ccccc1,i,3.98µM,i,i,?,i
CC(C)(C)c1cc(/C=C(\C#N)C(N)=S)cc(C(C)(C)C)c1O,nt,2.3µM,nt,?,9.2µM,?
O=C1NC(=Nc2ccccc2)S/C1=C\c1cccn1-c1ccccc1,i,?,2.82µM,nt,?,?
COc1cccc(NC(=O)/C(C#N)=C\c2cn(Cc3ccc(Cl)cc3)c3ccccc23)c1,i,i,nt,i,nt,i
FC(F)(F)c1ccc(/C=N/NC(=S)NC2CCCCC2)cc1,i,i,i,i,i,i
Cc1ccc(S(=O)(=O)N[C@H](C(=O)OCC(=O)N2N=C(c3ccc(Cl)cc3)CC2c2ccco2)C(C)C)cc1 (stereo not given in full),i,?,13µM,?,?,?
O=C1[C@@H]2[C@H]3[C@H](O)[C@H](O)CC(=NOC[C@@H](O)COCc4ccco4)[C@H]3CC[C@H]2C(=O)N1c1ccc(F)cc1F,nt,nt,nt,nt,i,nt
O=C(OCc1cn([C@H]2C[C@H](c3ccccc3)N(C(=O)C3CCCCC3)C[C@H]2O)nn1)c1ccccc1,nt,i,nt,nt,nt,nt
CCN(CC)c1nc(C#N)cc(-c2ccc(OC)cc2)n1,i,?,7.08µM,nt,?,?
Cc1ccc(NC(=O)C2CCCN(S(=O)(=O)c3ccc(C)cc3)C2)cc1 (stereo not given),?,i,nt,i,i,i
CCOc1ccc(C(=O)CSc2nnc3cc(C)c4ccccc4n23)cc1,i,i,nt,i,i,i
CCC1(C2CCN(C(=O)c3cc(C)cc(C)c3)CC2)NC(=O)N(CCc2scnc2C)C1=O (stereo not given),nt,nt,nt,i,nt,i
Cc1nc(Sc2ccc(Cl)cc2)c(C#N)c(C)c1[N+](=O)[O-],-75,i,i,?,i,i
Cc1ccc(-c2nc(C(=O)NCCCN(C)C)cc3c2[nH]c2ccccc23)cc1,-98,nt,11µM,?,nt,?
CC(C)(C)CC(=O)Nc1ccccc1N1CCN(c2ccc(F)cc2)CC1,i,?,i,i,7.9µM,i
COc1ccc(N2CCN(C(=O)CSc3nc4[nH]ncc4c(=O)n3-c3ccc(Br)cc3)CC2)cc1,-63,nt,?,?,nt,i
O=C1c2ccccc2C(=O)N1CCCC[C@]12Cc3ccccc3[C@H](O1)c1c(c3ccccc3oc1=O)O2,nt,nt,nt,nt,i,nt
CCOC(=O)CCN1C(=O)[C@H]2[C@H]3[C@H](O)[C@H](O)C/C(=N/NC(=O)OCc4ccc(OC)cc4)[C@@H]3CC[C@@H]2C1=O,nt,nt,nt,nt,i,nt
Cc1cc(C)c2nc(NC(=O)c3ccc(S(=O)(=O)N4CCCC4)cc3)sc2c1,i,i,nt,i,nt,i
N#C/C(=C/c1ccccc1[N+](=O)[O-])c1nnc2n1CCCCC2,-60,i,i,i,i,i
O=C(Oc1ccc(NC2=C(Cl)C(=O)c3ccccc3C2=O)cc1)c1ccc([N+](=O)[O-])cc1,nt,nt,?,nt,i,nt
Oc1ccc(C[C@@H]2CNCCN2CCc2cc(C(F)(F)F)cc(C(F)(F)F)c2)cc1,i,nt,?,14µM,nt,10µM
SMILES,HCMV antiviral,Lassa entry inh,HCV inhibitor,Vaccinia mCherry,MARV entry inh,VACV Venus inh
CCOc1ccccc1C(=O)Nc1ccc(S(=O)(=O)Nc2ncccn2)cc1,i,i,nt,i[7.34 µM],i,i[7.34 µM]
Cc1ccc(C2C3=C(CC(C)(C)CC3=O)OC3=C2C(=O)CC(C)(C)C3)cc1,i,?,i,i,i,i
COc1cccc(C(=O)Nc2cccc(NC(=O)c3cccs3)c2)c1,i,nt,?,nt,nt,nt
COc1ccc(C2=NCC(C)n3c2c2ccc(C(F)(F)F)cc2[n+]3[O-])cc1 (stereo not given),i,nt,nt,nt,nt,nt
O=C(NCc1ccccc1)c1onc(CSc2ccccc2)c1C(=O)NCC1CC1,i,nt,10µM,i,nt,?
COc1ccc(-c2cc3nc(C)cc(N4CCN(C(=O)c5ccoc5)CC4)n3n2)cc1,i,nt,nt,i,nt,i
O=C(Nc1nc2ccc(F)cc2s1)C1=COCCO1,i,2.8µM,i,i,?,i
CCOC(=O)C(C(C)=O)C(c1ccc(OC)cc1)C(C(C)=O)C(=O)OCC (stereo not given),i,i,i,nt,i,i
CC(C)(CCc1ccccn1)C(=O)CCCc1ccccn1,i,i,i,i,?,i
CC(=O)c1ccc(F)c(-c2cc(C)cc3c2OC(CNC(=O)Cn2nc(C)nc2C)C3)c1 (stereo not given),nt,nt,nt,i,nt,i
CCC1CN(C(=O)N2CCC(C(=O)N3CCN(c4ccccc4)CC3)CC2)c2ccccc2O1 (stereo not given),i,i,nt,i,nt,i
CCN(CC)S(=O)(=O)c1ccc(N2CCN(CCO)CC2)nc1,i,?,i,i,i,i
Cc1nnc(-c2ccc(C)c(-c3ccc(C(=O)NCc4ccc(Cl)cc4)cc3)c2)o1,nt,0.63µM,nt,nt,nt,nt
Cc1cccc(NC(=O)C2CCN(S(=O)(=O)c3c(C)nn(C)c3C)CC2)n1,?,nt,25.1µM,i,i,i
CC(OC(=O)c1ccc2c(c1)OCO2)C(=O)NC1CCCCC1C (stereo not given),?,i,?,i,?,i
O=C1CCC2S/C(=C/Nc3ccc(C(F)(F)F)cc3)C(=O)N12 (stereo not given),-78,?,i,i,?,i
COc1ccccc1CNC(=O)c1cn(C)c2ccc(S(=O)(=O)N3CCC(C)CC3)cc2c1=O,i,?,nt,i,i,i
Cc1ccc(NC(=O)CSc2ncnc3c2sc2ccccc23)cc1C,i,i,nt,i,nt,i
CCOC(=O)c1ccc(Cl)c(NC(=O)c2ccc(-c3ccccc3)cc2)c1,i,i,i,i,?,i
O=C(CCc1nnc2n(Cc3ccccc3Cl)c(=O)c3ccccc3n12)Nc1ccccc1,i,nt,nt,i,i,i
CC1CCCCC12NC(=O)N(CC(=O)OCc1ccc(Br)cc1)C2=O (stereo not given),+,nt,i,nt,nt,nt
Cc1cc(C)cc(OCCn2ccnc2)c1,i,nt,6.31µM,nt,nt,nt
CCN(CC)c1cc(C)c(/C=C/c2ccnc3ccccc23)cc1C,nt,nt,nt,i,nt,i
COc1ccc(CN2C(=O)c3ccccc3C(/C=N\OCc3ccc(F)cc3)C2=O)cc1 (stereo not given),-91,i,i,nt,i,i
COCC(=O)N1CCCCN2[C@H](C1)[C@H](c1ccc(C#Cc3ccccc3)cc1)[C@@H]2CO,i,nt,nt,nt,nt,nt
SMILES,HCMV antiviral,Lassa entry inh,HCV inhibitor,Vaccinia mCherry,MARV entry inh,VACV Venus inh
CCOc1ccc(/C=N/NC(=O)c2ccccc2Cl)cc1CN1CC2CC(C1)c1cccc(=O)n1C2 (stereo not given),i,nt,2.5µM,i,i,i
COC(=O)C1OC(OC2CC[C@]3(C)C(CC[C@@]4(C)[C@@H]3CC=C3[C@@H]5CC(C)(C)CC[C@]5(C(=O)OC5OC(CO)C(O)C(O)C5O)CC[C@]34C)C2(C)C)C(O)C(O)C1O[C@H]1OCC(O)C(O)C1O (stereo not given in full),nt,nt,10µM,i,nt,i
CCn1c(CCNC(=O)c2ccc(Cl)c(Cl)c2)nnc1SCCOc1ccc(OC)cc1,-65,i,i,nt,i,nt
Cc1ccc(CN2[C@H]3CCCC[C@@H]3OCCS2(=O)=O)cc1,nt,nt,nt,i,nt,i
CN(C)c1ccc(/C=C/c2nc3ccccc3s2)c(Cl)c1,nt,nt,nt,i,nt,i
COc1cc2[nH]c(=O)n(CCCCCC(=O)N3CC=C(c4ccccc4)CC3)c(=O)c2cc1OC,i,?,?,i,8.9µM,?
O=C1NC(=Nc2ccccc2)S/C1=C\c1cccnc1,i,nt,i,nt,nt,nt
